± gives the standard deviation.
Tested on: MILI (PIWIL2) piRISC loaded with L1MC piRNA (26 nt)
Experiment: pre-steady-state target cleavage rate (min^-1); guide: L1MC piRNA 5'p-UAACUAAAUACUAUGCAAGCUGUAGG; MIWI and MILI are mouse PIWI proteins and EfPiwi is from a freshwater sponge; tags in brackets are library labels; higher = faster piRNA-guided slicing of the target
Settings: auxiliary factor: 500 nM mouse GTSF1
Method in brief: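 Reactions were run for 0–8 or 0–960 min at 33 °C in HEPES–potassium acetate buffer, combining 1 nM active affinity-purified piRISC with one synthetic guide, […] transcribed, DNA-blocked target RNA library and, in some cases, 500 nM GTSF1 partner protein. Sequencing of uncleaved targets followed, with normalisation to depth and to weakly complementary targets. Three trials were pooled, k3 was capped at 0.0001 min^-1, and the pre-steady-state cleavage rate was taken from a burst-and-steady-state fit.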
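Note: 1 nM active piRISC with 0.1 nM target library at 33 °C single turnover.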

Sequence	pre-steady-state target cleavage rate
UCCUGCUACAGCUUGCAUAGUAUUAAGUUA	0.245 ± 0.028
UCCUCCUACAGCUUGCAUAGUAUAUAGUUA	0.242 ± 0.026
UCCUGGUACAGCUUGCAUAGUAUUUAGUAUA	0.224 ± 0.031
UCCUCCUACUGCUUGGAUAGUAUUUAGUUA	0.223 ± 0.016
UCCUCCUACAGCAUGCAUAGUUUUUAGUUA	0.0554 ± 0.01
UCCUGCUACAAGCUUGCAUAGUAUUUAGUUA	0.157 ± 0.015
UCCUGCUAGAGCUUGCAAAGUAUUUAGUUA	0.112 ± 0.012
UCCUCCUACAGCUUGGUUAGUAUUUAGUAA	0.204 ± 0.022
UCCUGGUACGCUUGCAUAGUAUUUAGUUA	0.222 ± 0.034
UCCUGCUACAGCUAGCUUAGUAUUUAGUUA	0.227 ± 0.018
UCCUGGAACAGCUUGCUAAGUAUUUAGUUA	0.129 ± 0.015
UCCUGGAUGAGCUUGCAUAGUAUUUAGUUA [g2:g21:cont:t1A]	0.244 ± 0.014
UCCUGGUACAGCUUGCUUAGUAUUUAGUAA	0.244 ± 0.03
UCCUCCUACAGCUAGCAUAGUUUUUAGUUA	0.0658 ± 0.011
UCCUCCUACAGGUUGCAUAGUAUUUAGUAA	0.233 ± 0.017
UCCUGCUACACGAUGCAUAGUAUUUAGUUA	0.241 ± 0.022
UCCUGCUACAGCUUCGAUAGUAUUUAGUUA	0.253 ± 0.02
UCCUGGAUGUCGAAGCAUAGUAUUUAGUUA [g2:g16:cont:t1A]	0.0359 ± 0.0067
UCCUGGAUCAGCUUGCAUAGUAAUUAGUUA	0.233 ± 0.013
UCCUGGAUGUCCUUGCAUAGUAUUUUAGUUA	0.107 ± 0.017

Sequence	pre-steady-state target cleavage rate
UCCUCCUAAGCUUGCAUAGUAUUUAGUUA	0.23 ± 0.015
UCCUGGUAGAGCUUGCAUAGUUUUUAGUUA	0.0231 ± 0.005
UCCUGGUACAGCUUGCAUAGUAUUUUAGUUA	0.183 ± 0.021
UCCUCCUAGAGCUUGGAUAGUAUUUAGUUA	0.217 ± 0.013
UCCUGCAACAGCAUGCAUAGUAUUUAGUUA	0.329 ± 0.023
UCCUGGAACAGCUUGCAUAGAAUUUAGUUA	0.0554 ± 0.01
UCCUCCAACAGCUAGCAUAGUAUUUAGUUA	0.25 ± 0.017
UCCUGGAUCAGGUUGCAUAGUAUUUAGUAA	0.227 ± 0.016
UCCUGGAACAGCUAGCAAAGUAUUUAGUUA	0.11 ± 0.013
UCCUCCUACAAGCUUGCAUAGUAUUUAGUUA	0.222 ± 0.016
UCCUGGAUCUGGUUGCAUAGUAUUUAGUUA	0.158 ± 0.014
UCCUGGUAGAGCUUGCUUAGUAUUUAGUUA	0.226 ± 0.012
UCCUGCUAGCAGCUUGCAUAGUAUUUAGUUA	0.259 ± 0.014
UCCUCCUACACGAUGCAUAGUAUUUAGUUA	0.267 ± 0.011
UCCUGCUACAGGUUGCUUAGUAUUUAGUUA	0.227 ± 0.012
UCCUGGAUCAGCUUGCAUUGUAUUAAGUUA	0.142 ± 0.016
UCCUGCUACAGCUUGCUUAGUAUAUAGUUA	0.206 ± 0.028
UCCUGGAACAGCUUGCUUUGUAUUUAGUUA	0.182 ± 0.019
UCCUCCUACAGCUUGCCAUAGUAUUUAGUUA	0.173 ± 0.026
UCCUCCUACAGCUUGGUUAGUAUUUAGUUA	0.269 ± 0.016

Same assay, conditions: auxiliary factor: none (no GTSF1)

Sequence	pre-steady-state target cleavage rate
UCCUGCUACAGCUUGCAUAGUAUUAAGUUA	0.0047 ± 0.0024
UCCUCCUACAGCUUGCAUAGUAUAUAGUUA	0.00534 ± 0.0019
UCCUGGUACAGCUUGCAUAGUAUUUAGUAUA	0.00565 ± 0.0029
UCCUCCUACUGCUUGGAUAGUAUUUAGUUA	0.011 ± 0.0023
UCCUCCUACAGCAUGCAUAGUUUUUAGUUA	0.00447 ± 0.002
UCCUGCUACAAGCUUGCAUAGUAUUUAGUUA	0.00805 ± 0.002
UCCUGCUAGAGCUUGCAAAGUAUUUAGUUA	0.00382 ± 0.0021
UCCUCCUACAGCUUGGUUAGUAUUUAGUAA	0.00554 ± 0.0017
UCCUGGUACGCUUGCAUAGUAUUUAGUUA	0.0143 ± 0.0047
UCCUGCUACAGCUAGCUUAGUAUUUAGUUA	0.00468 ± 0.0023
UCCUGGAACAGCUUGCUAAGUAUUUAGUUA	0.00361 ± 0.0028
UCCUGGAUGAGCUUGCAUAGUAUUUAGUUA [g2:g21:cont:t1A]	0.0101 ± 0.0024
UCCUGGUACAGCUUGCUUAGUAUUUAGUAA	0.00308 ± 0.0025
UCCUCCUACAGCUAGCAUAGUUUUUAGUUA	0.00299 ± 0.0026
UCCUCCUACAGGUUGCAUAGUAUUUAGUAA	0.00603 ± 0.0015
UCCUGCUACACGAUGCAUAGUAUUUAGUUA	0.00624 ± 0.0023
UCCUGCUACAGCUUCGAUAGUAUUUAGUUA	0.00716 ± 0.002
UCCUGGAUGUCGAAGCAUAGUAUUUAGUUA [g2:g16:cont:t1A]	0.00487 ± 0.0016
UCCUGGAUCAGCUUGCAUAGUAAUUAGUUA	0.0101 ± 0.0024
UCCUGGAUGUCCUUGCAUAGUAUUUUAGUUA	0.0134 ± 0.0036

Sequence	pre-steady-state target cleavage rate
UCCUCCUAAGCUUGCAUAGUAUUUAGUUA	0.00512 ± 0.002
UCCUGGUAGAGCUUGCAUAGUUUUUAGUUA	0.00498 ± 0.0023
UCCUGGUACAGCUUGCAUAGUAUUUUAGUUA	0.0144 ± 0.0062
UCCUCCUAGAGCUUGGAUAGUAUUUAGUUA	0.00594 ± 0.0019
UCCUGCAACAGCAUGCAUAGUAUUUAGUUA	0.00926 ± 0.0035
UCCUGGAACAGCUUGCAUAGAAUUUAGUUA	0.00299 ± 0.0027
UCCUCCAACAGCUAGCAUAGUAUUUAGUUA	0.00537 ± 0.0023
UCCUGGAUCAGGUUGCAUAGUAUUUAGUAA	0.00858 ± 0.0024
UCCUGGAACAGCUAGCAAAGUAUUUAGUUA	0.00729 ± 0.002
UCCUCCUACAAGCUUGCAUAGUAUUUAGUUA	0.00894 ± 0.0024
UCCUGGAUCUGGUUGCAUAGUAUUUAGUUA	0.0105 ± 0.0029
UCCUGGUAGAGCUUGCUUAGUAUUUAGUUA	0.00793 ± 0.0029
UCCUGCUAGCAGCUUGCAUAGUAUUUAGUUA	0.00955 ± 0.0024
UCCUCCUACACGAUGCAUAGUAUUUAGUUA	0.00666 ± 0.0022
UCCUGCUACAGGUUGCUUAGUAUUUAGUUA	0.0118 ± 0.0038
UCCUGGAUCAGCUUGCAUUGUAUUAAGUUA	0.00356 ± 0.0025
UCCUGCUACAGCUUGCUUAGUAUAUAGUUA	0.00313 ± 0.0023
UCCUGGAACAGCUUGCUUUGUAUUUAGUUA	0.0038 ± 0.0025
UCCUCCUACAGCUUGCCAUAGUAUUUAGUUA	0.00264 ± 0.0026
UCCUCCUACAGCUUGGUUAGUAUUUAGUUA	0.00996 ± 0.0021
